About 79,000 compounds went through this panel and 15% of them were active in at least one assay; those are over-represented in the sample as a whole. Cut-off read from the data, not from the text of the source: active = growth inhibition above about 70%; inactive = the rest.
Columns and labels:
[1] = NCI Yeast Anticancer Drug Screen. Data for the rad50 strain (AID 155);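 note: 0% = growth of vehicle-only cultures of the same strain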; details: S. cerevisiae rad50 strain growth inhibition; at 50.0 µM; hits give high values
Procedure, shortened: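 Readout: growth inhibition relative to vehicle-treated cultures. Compound exposure was carried out in a genetically defined yeast strain deficient in DNA damage repair.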

[2] = NCI Yeast Anticancer Drug Screen. Data for the mec2-1 strain (AID 157); details: S. cerevisiae mec2-1 strain, at 50.0 µM, hits give high values
Procedure, shortened: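 Using mec2-1 yeast: add compound, measure growth, express inhibition versus vehicle-treated cultures.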

[3] = NCI Yeast Anticancer Drug Screen. Data for the sgs1 mgt1 strain (AID 161);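 note: 0% = growth of cultures given vehicle only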; details: S. cerevisiae sgs1 mgt1 strain, at 50.0 µM, hits give high values
Procedure, shortened: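 Growth of a repair-deficient yeast mutant was monitored after compound treatment and expressed as inhibition relative to vehicle-treated cultures.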

[4] = NCI Yeast Anticancer Drug Screen. Data for the cln2 rad14 strain (AID 165);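 note: 0% = growth equal to vehicle treated cultures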; details: S. cerevisiae cln2 rad14 strain, at 50.0 µM, hits give high values
Procedure, shortened: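 Yeast strain cln2 rad14, bearing defects in cell cycle control and DNA repair, serves as the test system; values reflect growth inhibition compared with vehicle.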

[5] = NCI Yeast Anticancer Drug Screen. Data for the bub3 strain (AID 167); details: S. cerevisiae bub3 mutant strain, at 50.0 µM, hits give high values
Procedure, shortened: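 Readout: yeast growth inhibition, expressed relative to vehicle-only wells. The test organism is a mutant strain from a panel with lesions in DNA repair or checkpoint genes.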

[6] = NCI Yeast Anticancer Drug Screen. Data for the mlh1 rad18 strain (AID 175); details: S. cerevisiae mlh1 rad18 strain growth inhibition; at 50.0 µM; hits give high values
Procedure, shortened: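 Steps: expose repair-defective yeast to compound; measure growth; express inhibition against vehicle-treated controls.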

Measured: growth inhibition

O[C@H](c1ccccc1)[C@@H](c1ccccc1)N1CCCCC1
inactive: [1] -9.85% | [2] -11.9% | [3] -3.65% | [4] -28% | [5] 41.9% | [6] -11.6%

S=P(N1CCCCC1)(N1CCCCC1)N1CCCCC1
inactive: [1] -6.95% | [2] -6.8% | [3] -3.15% | [4] -17.8% | [5] -4.2% | [6] -7.1%

Cc1cc2[nH]c3c(C#N)c(OC(=O)N(C)C)c(-c4ccccc4)c(=O)n3c2cc1C
inactive: [1] -8.75% | [2] 9.5% | [3] -7.85% | [4] -7.15% | [5] 1.9% | [6] 1.6%

COC12c3ccccc3-c3ccccc3C1[C@@H](C(=O)O)[C@H]2C(=O)O (stereo partly specified)
inactive: [1] 11.2% | [2] 1.6% | [3] -11.6% | [4] -14% | [5] -24.4% | [6] -10.3%

CCOP(=S)(NCCCOC)OCC
inactive: [1] 0.25% | [2] 5.8% | [3] 12.3% | [4] -32.4% | [5] 22.6% | [6] 2.4%

CC1(C)c2ccccc2C(c2ccccc2)(c2ccccc2)[N+]1(C)C
inactive: [1] 63.4% | [2] 33.7% | [3] 52.2% | [4] 21.7% | [5] 22.2% | [6] 49%

CCOP(=O)(OCC)SC#N
inactive: [1] 15.1% | [2] -2.85% | [3] -6.4% | [4] 6.5% | [5] -1.05% | [6] 16.1%

O=C1CC2(CCNCC2)C(=O)N1N1CCCCC1
inactive: [1] -2.5% | [2] 12% | [3] 5.9% | [4] 7.15% | [5] 1.45% | [6] 5.4%

COc1ccc(Oc2cc3c(cc2OC)CCN(C)C3)cc1
inactive: [1] 15.9% | [2] 7.7% | [3] 20.1% | [4] -0.6% | [5] -22.9% | [6] -6.6%

O=[N+]([O-])c1cc(Cl)c(Cl)c([N+](=O)[O-])c1Cl
inactive: [1] -7.05% | [2] -18.3% | [3] 6.4% | [4] -23.8% | [5] -1.95% | [6] 6.8%

COc1cc(C2c3cc4c(cc3OC(C)(O)C2C)OCO4)cc(OC)c1OC (stereo unspecified)
inactive: [1] 8.8% | [2] -1.15% | [3] 9.85% | [4] -25.4% | [5] -16.9% | [6] 15.2%

O=[N+]([O-])c1ccc(-n2nc3ccc4c(no[n+]4[O-])c3n2)cc1
inactive: [1] -21.6% | [2] 23.5% | [3] 20.1% | [4] 16.6% | [5] -15.6% | [6] -25.6%

CCCCC1(CCSC(=S)OCC)C(=O)NC(=O)NC1=O
inactive: [1] 12.6% | [2] -12.1% | [3] 1.55% | [4] -36.4% | [5] -2.7% | [6] -11.8%

CC(C)(C#N)O[N+](=O)[O-]
inactive: [1] 0.1% | [2] 7.3% | [3] -4.7% | [4] -16.8% | [5] -0.7% | [6] 0.2%

c1cc2n[se]nc2cc1-c1ccc2n[se]nc2c1
inactive: [1] 26.7% | [2] -11.8% | [3] -7.85% | [4] -40.2% | [5] -9.55% | [6] -17.4%

[C-]#[O+].[C-]#[O+].[C-]#[O+].[W].c1ccc([PH+](CC[PH+](c2ccccc2)c2ccccc2)CC[PH+](c2ccccc2)c2ccccc2)cc1
inactive: [1] 0.6% | [2] -18.7% | [3] -1.8% | [4] 3.45% | [5] 3.85% | [6] 2.6%

ClCCCN1CCN(c2ccccc2Cl)CC1
inactive: [1] 9.35% | [2] -16.7% | [3] 7.45% | [4] 7.45% | [5] 1.15% | [6] -7.8%

CC12CCC3C(CCC4=CC(O)CCC43C=O)C1(O)CCC2c1ccc(=O)oc1 (stereo unspecified)
inactive: [1] 7.15% | [2] -35% | [3] 18.1% | [4] 15.2% | [5] -11.2% | [6] 5.05%

C#CC(C)N1CCC2(CC1)C(=O)NCN2c1ccccc1 (stereo unspecified)
inactive: [1] -19.3% | [2] -6.1% | [3] -15.7% | [4] -2.85% | [5] -4.05% | [6] 0.65%

CN(C)c1ccc(C=C2C(=O)NC(=O)NC2=O)cc1
inactive: [1] 37.9% | [2] -16.4% | [3] 19.1% | [4] 14.4% | [5] 14.8% | [6] 9.65%

CC(=O)C(CN1CCCCC1)C(c1ccccc1)c1c(O)c2ccccc2oc1=O (stereo unspecified)
inactive: [1] 6.8% | [2] -9% | [3] 9.25% | [4] 26.2% | [5] 33% | [6] 9.55%

Reference: PubChem BioAssay (NCI)
